The structures appear in SMILES notation. Inconclusive results are not listed. Activity calls are given as the source filed them. The call rests on the fitted dose curve; in most records, active means well fitted curve in the direction sought with a large enough effect; inconclusive means small, poorly fitted or top-dose-only effect, or another doubt; inactive means no such curve, though single readings can be large or run the other way.

Luciferin 4-monooxygenase (Photinus pyralis), sequence (P08659 whole entry, looked up): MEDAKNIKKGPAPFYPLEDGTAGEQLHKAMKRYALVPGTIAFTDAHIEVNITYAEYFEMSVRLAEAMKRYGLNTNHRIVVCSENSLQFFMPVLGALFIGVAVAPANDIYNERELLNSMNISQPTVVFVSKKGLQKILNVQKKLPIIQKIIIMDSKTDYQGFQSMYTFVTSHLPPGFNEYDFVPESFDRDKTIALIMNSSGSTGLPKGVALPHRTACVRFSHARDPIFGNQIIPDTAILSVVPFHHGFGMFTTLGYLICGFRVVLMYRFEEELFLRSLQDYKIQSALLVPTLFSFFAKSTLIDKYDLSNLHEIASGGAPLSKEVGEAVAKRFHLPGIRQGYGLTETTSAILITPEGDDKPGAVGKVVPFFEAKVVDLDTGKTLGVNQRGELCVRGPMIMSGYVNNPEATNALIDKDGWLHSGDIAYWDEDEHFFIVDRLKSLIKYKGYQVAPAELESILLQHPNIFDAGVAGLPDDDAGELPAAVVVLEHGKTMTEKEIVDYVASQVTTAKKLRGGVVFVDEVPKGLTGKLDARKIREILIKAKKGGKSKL

The test concerns the target Luciferin 4-monooxygenase (Photinus pyralis) (UniProt P08659). Briefly: miR-21 counterscreen using purified firefly luciferase. The note with it: purified P. pyralis luciferase, luminescence; series mostly up to 57.5 µM. From the text:
MLPCN Grant: 1 R21 NS059478-01 Assay Provider: Qihong Huang, The Wistar Institute NCGC Assay Overview: MicroRNAs (miRNAs) are endogenously encoded small (~20-25 nucleotides), nonprotein-coding RNAs that are involved in post-transcriptional repression of target messenger RNAs (mRNAs) (Le and Hannon, 2004). Estimated to be involved in the regulation of 30% of all protein-coding mRNAs (Filipowicz et al., 2008), miRNAs play a significant role in many biological processes including cellular differentiation and tissue development (Ghildiyal and Zamore, 2009). […] Compounds active in the miR-21 FLuc assay were clustered using Leadscope and active chemical series were prioritized based on chemical properties, potential for medicinal chemistry optimization, and SAR. Within each chemical series, representative compounds were re-acquired to test for activity in a secondary assay based on the quality of their CRC, efficacy, and potency. This secondary assay to determine if compounds active in the miR-21 FLuc assay were just luciferase inhibitors. Compounds found active in both the miR-21 FLuc and purified FLuc assays are considered as false positives. Keywords: NIH Roadmap, MLPCN, MLSMR, qHTS, miR-21, firefly luciferase, FLuc, miRNA.
NCGC Assay Protocol Summary: Reagents: 50mM Tris acetate, pH 7.5; 10mM Mg acetate; 10uM D-luciferin (Sigma #L9504); 10uM ATP; 0.01% Tween-20; 0.05% BSA; 10nM P. pyralis luciferase (Sigma #L9506) Control compounds used were two known firefly luciferase inhibitors (compounds (2) and (5) in Auld et al., 2010), and DMSO. Assay Summary: Three microliters containing firefly luciferase substrates in buffer (final concentrations: 50mM Tris acetate, pH 7.5, 10mM Mg acetate, 0.01% Tween-20, 0.05% BSA, 10uM D-luciferin, and 10uM ATP) are dispensed into each well of a Greiner white, solid-bottom 1536-well format plate using a flying reagent dispenser (FRD). These assay plates were then treated with 23nL of compound or DMSO using a Kalypsys pin tool, which allows for delivery of a 6-point interplate titration of each compound to the assay plate (quantitative HTS), with a final compound concentrations ranging from approximately 60 µM to 7pM. One microliter of firefly luciferase in […] Tris-acetate buffer was then delivered by FRD to each well for a final enzyme concentration of 10nM. Luciferase activity was then measured using a ViewLux CCD imager (PerkinElmer), with an average exposure time of 2-30 seconds (2X binning, medium/high gain).
Turning to `O=C(CSc1nnc(-c2cccnc2)o1)Nc1cccc(Cl)c1`, the compound was classed as inactive.

`Cc1cc(C)n2c(SCc3ccccc3Cl)nnc2n1`: the compound was classed as inactive.

As to `c1ccc(CSc2nnc3ccc(-c4cccs4)nn23)nc1`, the result was inactive.

`Cc1ccc(CNc2nc3nc(C)c(Cl)c(C)n3n2)cc1`: the compound was classed as inactive.

`COc1cccc(-n2nnc(-c3nc(-c4cccs4)no3)c2N)c1`: the outcome was inactive.

As to `CS(=O)(=O)c1ncc(Cl)c(C(=O)Nc2ccc3ccccc3c2)n1`, the compound was called inactive.

As for `Cc1ccccc1OCCn1cnc2c(N)ncnc21`, the compound was called inactive.

As for `O=C(CSc1nnc(-c2ccccn2)o1)Nc1cccc(Cl)c1`, the result was inactive.

In the case of `CCc1nonc1NC(=O)c1oc2cc(C)c(C)cc2c1C`, the call was inactive.

Consider `N#Cc1cc2cc3c(cc2nc1SCC(=O)N1CCOCC1)OCO3`, for which the result was inactive.

In the case of `CCC(=O)n1nc(-c2cccnc2)nc1NCc1ccc(F)cc1`, the result was inactive.

In the case of `CCS(=O)(=O)c1ncc(Cl)c(C(=O)N2CCN(c3cccc(Cl)c3)CC2)n1`, the result was inactive.

Turning to `Cc1ccc(Nc2ncnc(N)n2)cc1C`, the result was inactive.

Consider `O=C(c1ccc(Cl)cc1)n1nc(-c2ccccc2)nc1NCc1ccco1`, for which the result was inactive.

For the compound `CC(=O)Nc1nc2c(C)cc(NC(=O)C3CCCCC3)cc2s1`, the compound was classed as inactive.

Consider `COc1ccccc1NC(=O)C/C(C)=N/NC(=O)c1ccccn1`, for which the call was inactive.

As to `Cc1cc(C)c2c(N)c(C(=O)Nc3ccccc3F)sc2n1`, the compound was called inactive.

For the compound `Cc1cccc(-n2nnc(-c3nc(-c4cccs4)no3)c2N)c1`, the call was inactive.

`CC(C)(C)C1CCc2nc(NC(=O)Cc3cn4ccsc4n3)sc2C1` (stereo not given): the activity change, negative = inhibition is 0.54% [at 2.3 µM] (inactive).

Consider `Cc1cccc(-n2nnc(-c3nc(-c4cccs4)no3)c2N)c1C`, for which the call was inactive.

As for `CC(C)COc1ccc(C(=O)Nc2cc(-c3ccccc3)no2)cc1`, the outcome was inactive.

In the case of `Cc1ccc(-c2nsc(SCC(=O)Nc3ccc4c(c3)OCO4)n2)cc1`, the result was inactive.

On to `Cc1ccccc1Nc1nc(N)nc(CN(C)c2ccccc2)n1`, for which the call was inactive.

Consider `CC(C)(C)c1ccc(NC(=O)CSc2nnc(-c3n[nH]c4ccccc34)o2)cc1`, for which the call was inactive.

For `COc1ccc(CNc2nc(-c3ccco3)nn2C(=O)CC(C)C)cc1`, the call was inactive.

Turning to `CCc1nonc1NC(=O)c1oc2ccccc2c1C`, the outcome was inactive.

Turning to `Cc1c(-c2nc(-c3ccc(C(F)(F)F)cc3)no2)n(C)oc1=O`, the call was inactive.

On to `COCc1cc(C)nc2sc(C(=O)OC(C)C)c(N)c12`, for which the activity change, negative = inhibition is -1.1% [at 2.3 µM] (inactive).

With `O=C(CSc1nnc(-c2ccc(O)cc2)o1)Nc1ccccc1Br`, the outcome was inactive.

Take `Cc1cccc(-c2nnc(SCC(=O)Nc3ccc(C)c(C)c3)o2)c1`: the compound was called inactive.

`Cc1cccc(-c2nsc(SCC(=O)Nc3ccc4c(c3)OCO4)n2)c1`: the call was inactive.

As for `CCS(=O)(=O)n1nc(-c2ccccc2)nc1NCc1ccco1`, the result was inactive.

With `COc1ccccc1NC(=O)CSc1nnc(-c2ccccn2)o1`, the outcome was inactive.

In the case of `COc1ccc(NCc2cccn2-c2nnc(N3CCC(C)CC3)s2)c(OC)c1`, the result was inactive.

With `C[C@]12CC[C@H]3C(=CCc4cc(O)ccc43)[C@@H]1CCC2=O`, the call was inactive.

Consider `COc1ccc(-c2csc(NC(=O)COC(=O)c3ccc(Br)o3)n2)cc1`, for which the outcome was inactive.

For the compound `COc1cccc(C(=O)Nc2ccc3nc(N4CCN(c5ncccn5)CC4)cc(C)c3c2)c1OC`, the call was inactive.

For `CCc1ccc2oc(C(=O)Nc3nonc3CC)c(C)c2c1`, the outcome was inactive.

Turning to `O=C(Nc1ccc(-c2nc3ccccc3[nH]2)cc1)c1ccc2c(c1)OCO2`, the result was inactive.

As for `Cc1ccc(C(=O)Nc2ccc3c(c2)N(C)C(=O)c2ccccc2S3)cc1F`, the compound was classed as inactive.

Values taken from PubChem BioAssay AID493175 (National Center for Advancing Translational Sciences (NCATS), 2011).
